Consider 16 molecules from PubChem BioAssay (NCATS).

Results filed as inconclusive are left out. A call without a number means that no potency is given here. Active and inactive are the calls of the source. The call rests on the fitted dose curve; in most records, active means well fitted inhibition curve with a large enough effect; inconclusive means small, poorly fitted or top-dose-only effect; inactive means flat fitted curve, though single readings scatter. Bridge positions count the residues as written; N and C are the ends. Square brackets hold non-standard residues; d marks the D form. Peptide text beside a SMILES is read from it. * marks the point of attachment. Ileψ(thiazoline)Cys = CC[C@H](C)[C@H](N)C1=N[C@H](C(=O)*)CS1; d(aIle) = CC[C@H](C)[C@@H](N)C(=O)O; dOrn = NCCC[C@@H](N)C(=O)O

The assay deals with CP315. The assay can be described thus: qHTS profiling for inhibitors of Plasmodium falciparum proliferation (AID 504749). Further: nearly all actives have a fitted effect of over 60% in size. Particulars: P. falciparum in erythrocytes, SYBR Green DNA, 72 h; series mostly up to 12.8 µM. The method, boiled down: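 Each compound contacts P. falciparum-infected red blood cells for 72 h at 37 C; lysis buffer (Tris, EDTA, saponin, Triton X, SYBR Green I) is added and fluorescence measured next morning; values normalized to controls.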
(Quantitative high-throughput screening tests each substance at several concentrations.)
For `CN1CCO[C@H](c2ccccc2)c2ccccc2C1`, the Potency result is “inactive”.

In the case of `C[C@H](CCC(=O)O)[C@H]1CC[C@@H]2[C@@H]3[C@@H](O)C[C@H]4C[C@@H](O)CC[C@@]4(C)[C@H]3CC[C@@]21C`, the Potency result was “inactive”.

Consider `CN(C/C=C\c1ccccc1)Cc1cccc2ccccc12`, for which the Potency result was “inactive”.

As for `CCN(CCCCOC(=O)c1ccc(OC)c(OC)c1)[C@@H](C)Cc1ccc(OC)cc1`, the Potency result is “inactive”.

With `CCC(=O)OCC(=O)[C@@]1(OC(=O)CC)[C@H](C)C[C@@H]2[C@@H]3[C@H]([C@@H](O)C[C@@]21C)[C@]1(C)C=CC(=O)C=C1C[C@@H]3Cl`, the Potency entry is “inactive”.

`C[C@H](C(=O)O)c1cccc(Oc2ccccc2)c1`: the Potency entry was “inactive”.

In the case of `CC1(C)[C@@H](OC(=O)CCC(=O)O)CC[C@@]2(C)[C@H]1CC[C@@]1(C)[C@H]2C(=O)C=C2[C@H]3C[C@](C)(C(=O)O)CC[C@]3(C)CC[C@@]21C`, the Potency entry is “inactive”.

As to `CCOC(=O)O[C@@H](C)OC(=O)[C@@H]1N2C(=O)[C@@H](NC(=O)[C@@H](N)c3ccccc3)[C@H]2SC1(C)C`, the Potency entry was “inactive”.

Take `Cc1ccsc1/C=C\C1=NCCCN1C`: the Potency result was “inactive”.

`Cc1cccc(CN2CCN([C@@H](c3ccccc3)c3ccc(Cl)cc3)CC2)c1`: the Potency result is “inactive”.

As to `C#C[C@]1(O)CC[C@@H]2[C@H]3CCC4=CCCC[C@@H]4[C@@H]3CC[C@@]21C`, the Potency result was “inactive”.

On to `CC[C@H](C)[C@H](N)C1=N[C@H](C(=O)N[C@@H](CC(C)C)C(=O)N[C@@H](CCC(=O)O)C(=O)N[C@@H](C(=O)N[C@H]2CCCCNC(=O)[C@@H](CC(N)=O)NC(=O)[C@@H](CC(=O)O)NC(=O)[C@@H](Cc3cnc[nH]3)NC(=O)[C@@H](Cc3ccccc3)NC(=O)[C@@H]([C@@H](C)CC)NC(=O)[C@@H](CCCN)NC2=O)[C@@H](C)CC)CS1` ({Ileψ(thiazoline)Cys}-LE[d(aIle)]K[dOrn][d(aIle)][dF][dH][dD][dN]; lactam 4-C), for which the Potency entry is “inactive”.

For `O=C(O)COCCN1CCN([C@@H](c2ccccc2)c2ccc(Cl)cc2)CC1`, the Potency entry is “inactive”.

On to `CCN(CC)CCOC(=O)[C@@H](Cc1cccc2ccccc12)C[C@@H]1CCCO1`, for which the Potency result was “inactive”.

Take `C[C@@H](CNC1CCCCC1)OC(=O)c1ccccc1`: the Potency result was “inactive”.

Turning to `CC[C@H](CO)NCCN[C@@H](CC)CO`, the Potency entry is “inactive”.
